Compound activity as filed in PubChem.
ssDAF12 agonist: S. stercoralis DAF-12 nuclear receptor activators, primary screen, cell-based, luminescence, HEK293, GRIP1 co-expression, lit1-tk-luc; HEK293 ssDAF-12/GRIP1 lit1-tk-luc reporter; % of 3 µM dafachronic acid response; activation, % at 6.8 µM; 370,000 tested, 1% active;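 active = activation above the mean over all tested compounds plus 3 SD, cut at about 0.9% in these data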;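 also: 0% = DMSO-only wells and 100% = 3 µM delta7-dafachronic acid wells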
esBAF inh: Bmi1 luciferase reporter increase in mESCs, primary screen, esBAF inhibitor project, mouse ES cells, Bmi1 luciferase knock-in, single point; 24 h; 100% = twice the neutral-well signal; reporter increase, % at 12.5 µM; 350,000 tested, 2% active; in the data active = activation above about 40%; inconclusive = no clear call, values can overlap the other calls;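 also: 0% = median of the plate's neutral control wells and 100% = double that signal; a rise in the Bmi1 reporter signal indicates esBAF inhibition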
DAX1 StAR inh: DAX1 (NR0B1) inhibitors on StAR promoter, primary screen, cell-based, luminescence, SF-1 (NR5A1), full-length DAX-1; 370,000 tested, 1.1% active; inhibition, % at 6.8 µM; AID 652010, 2013; HEK293T StAR-luciferase reporter, SF-1/DAX-1 repression relief;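 active = inhibition above the mean over all tested compounds plus 3 SD, cut at about 3.6% in these data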;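 also: 0% = DAX-1 cells with DMSO and 100% = cells lacking DAX-1 with DMSO; higher inhibition means more luminescence from relief of DAX-1 repression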
hgDAF12 agonist: H. glycines DAF-12 receptor agonists, primary screen, cell-based, luminescence, HEK293, GAL4 fusion, UAS-luciferase | Nuclear hormone receptor DAF-12 (Heterodera glycines), GAL4 fusion | HEK293 GAL4-hgDAF12 UAS-luciferase reporter, agonist luminescence; normalized to butyrate control | activation, % at 6.8 µM | 370,000 tested, 1.8% active | AID 687014, 2013;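 active = activation above a cutoff set at the mean of all screened compounds plus 3 SD, cut at about 10% in these data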;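 also: 0% = DMSO wells and 100% = sodium butyrate wells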
Wnt bcat act: Wnt/beta-catenin pathway activators, primary screen, cell-based, plate reader, single point | Wnt/beta-catenin reporter cell assay, activator | activation, % at 9.35 µM | 300,000 tested, 1.2% active | AID 743398, 2014; in the data active = activation above about 30%, passing the limit was not always enough; inconclusive = no clear call, values can overlap the other calls;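 also: 0% = neutral control wells and 100% = positive control wells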
hcDAF12 agonist: H. contortus DAF-12 nuclear receptor activators, primary screen, cell-based, luminescence, HEK293, lit1-tk-luc reporter. HEK293 hcDAF-12 lit1-tk-luc reporter; 0% DMSO, 100% Δ7-dafachronic acid. activation, % at 6.8 µM. 370,000 tested, 1.4% active;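 active = activation above the mean of all tested compounds plus 3 SD, cut at about 5.5% in these data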;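 also: 100% = response to 3 µM Δ7-dafachronic acid high control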
An asterisk follows results filed as active; ? = inconclusive; / = not tested or not shown. In the library only some 4.2% were active in any assay of this set; here they are far more common.

SMILES | ssDAF12 agonist | esBAF inh | DAX1 StAR inh | hgDAF12 agonist | Wnt bcat act | hcDAF12 agonist
O=C(Nc1ccc(Cl)cc1Cl)c1csc(-c2cccnc2)n1 | -0.7 | 63.8* | 0.2 | 2.6 | -1.3 | 5.0
CCNc1nc(NCC)n2c(SCC(=O)Nc3ccccc3OC(F)F)nnc2n1 | -1.3 | -8.5 | 0.0 | -1.6 | -6.1 | -1.7
CCc1ccc2[nH]c(C(=O)Nc3ccc(Br)c(C)n3)cc2c1 | -0.3 | 43.8* | 0.7 | 5.8 | 16.0 | -0.6
COc1ccc(OCc2cc(C(=O)N(C)CC3CCCCO3)no2)c(Cl)c1 (stereo not given) | -0.3 | 41.4* | -0.2 | 2.0 | 19.2 | 0.9
CC1CCCC(NC(=O)c2cccs2)C1C (stereo not given) | -1.3 | 42.6* | -0.5 | 1.3 | 2.7 | 0.7
Cc1n(-c2ccccc2)c2ccc(Cl)cc2[n+]1CCO | -0.8 | / | -0.1 | 12.4* | -20.3 | -0.8
COc1cccc(C(=O)Nc2cccc3cccnc23)c1OC | / | 43.0* | / | / | / | /
Fc1ccc(CNC2CCN(Cc3ccccc3)CC2)cc1 | -0.2 | 0.1 | 0.7 | 3.8 | -4.6 | -1.1
COCCCNC(=O)CSc1ccsc1[N+](=O)[O-] | -1.5 | / | 0.1 | 1.4 | -1.0 | 1.6
C/C(=N/NC(=O)c1cc2ccccc2cc1O)C1C(=O)c2ccccc2C1=O | -0.7 | 50.5* | 1.0 | 1.5 | -3.0 | 2.8
C/C(=N\Nc1nc2ccccc2[nH]1)c1ccc(N2CCOCC2)cc1 | 0.0 | / | 3.9* | 7.5 | 6.8 | 3.4
COc1ccc(C(=O)N[C@H](C(=O)Nc2ccc(OC)nc2)C(C)C)cc1 | -1.3 | 16.3 | 0.6 | 1.7 | 6.9 | -1.0
COc1cccc2sc3ccc(C#Cc4ccc(N)cc4)cc3c(=O)c12 | -0.9 | 61.2* | 0.9 | 8.9 | 36.9* | 1.2
Cc1cc(NCCCN)nc(-c2ccccc2O)n1 | -0.7 | 44.5* | 0.2 | 5.6 | / | 1.2
Cc1ccccc1OCCOc1cccc(/C=N/NC(=O)Cc2nnc(N)s2)c1 | -0.8 | 35.7 | -0.9 | 12.3* | / | 1.7
COC(=O)[C@@]12C[C@@H](CC(=O)NCCCN3CCCC3=O)C(=O)N(CCc3ccc(OC)c(OC)c3)C1=CCC(C)(C)C2 | -0.9 | / | 3.8* | -3.7 | -4.2 | 0.6
O=C(NC1CCCC1)c1cccc(Cl)c1 | -0.6 | / | 0.2 | -0.6 | -0.8 | -0.9
c1cc(-c2ccc(N3CCOCC3)cc2)n2ccnc2c1 | -0.6 | 57.1* | 1.8 | 5.0 | 26.3 | 0.4
N#C[C@@H]1[C@@H](c2ccc(C#Cc3ccccc3F)cc2)[C@H](CO)N1C(=O)C1CCCCC1 | / | 14.9 | / | / | / | /
Brc1ccc(-c2nc(-c3ccccc3)no2)o1 | 1.4* | 24.0 | 3.3 | 11.5* | 49.7* | 6.1*
COc1ccc(NC(=O)Nc2cccc3c2O[C@@H](CN(C)C(=O)Nc2ccccc2)[C@H](C)CN([C@@H](C)CO)C3=O)cc1 | / | 1.2 | / | / | / | /
Clc1ccc(SCc2nc3ccccc3[nH]2)cc1 | -0.6 | 35.7 | 0.3 | 5.0 | / | -0.1
Cc1occc1-c1nnc(SCC(=O)Nc2ccccc2)n1Cc1ccccc1 | -1.1 | 45.5* | -0.2 | -0.4 | / | -2.8
Cc1cc(C(=O)Nc2cccc3c2O[C@H](CN(C)Cc2ccc(Cl)c(Cl)c2)[C@@H](C)CN([C@H](C)CO)C3=O)n(C)n1 | / | -1.8 | / | / | / | /
CO[C@H]1CN(C)C(=O)c2ccc(NC(=O)C3CC3)cc2OC[C@@H](C)N(Cc2cccc(F)c2)C[C@@H]1C | / | 3.1 | / | / | / | /
SMILES | ssDAF12 agonist | esBAF inh | DAX1 StAR inh | hgDAF12 agonist | Wnt bcat act | hcDAF12 agonist
C[C@@H]1CN([C@@H](C)CO)C(=O)Cc2cc(NC(=O)Nc3ccc4c(c3)OCO4)ccc2O[C@H]1CN(C)Cc1ccc(C(=O)Nc2ccccc2N)cc1 | / | -4.5 | / | / | / | /
O=[N+]([O-])c1ccccc1/C=N/N1CCN(c2ccccn2)CC1 | -1.0 | 60.0* | 0.0 | 6.2 | 14.7 | -0.9
O=C(C[C@H]1CC[C@@H]2[C@H](COC[C@H](O)CN2C(=O)Nc2ccc(F)cc2)O1)NC1Cc2ccccc2C1 | / | 1.2 | / | / | / | /
CCOC(=O)c1[nH]c2ccccc2c1NC(=O)c1ccco1 | -0.3 | / | -0.5 | 0.9 | 4.7 | 1.6
C=CCn1c(=NC(=O)c2cccc(N3C(=O)CCC3=O)c2)sc2cccc(OC)c21 | -1.1 | -5.0 | -0.6 | 0.3 | 1.2 | -2.2
COc1ccc(NC(=O)CCCC(=O)c2ccccc2)cc1OC | -1.1 | 0.8 | 0.0 | -0.7 | 4.8 | -0.6
O=C(NCC1CCCCC1)[C@@H]1[C@@H](CO)[C@@H]2Cn3c(cccc3=O)[C@@H]2N1C(=O)CC1CC1 | / | -4.0 | / | / | / | /
O=C(N/N=C\c1ccc(Oc2ccccc2)cc1)c1csnn1 | 0.0 | / | 1.9 | 11.4* | -1.2 | 1.3
COc1cccc(C(=O)OCC(=O)NCCc2ccccc2)c1OC | -1.4 | / | 0.1 | -0.1 | -0.2 | -1.3
C=CCSc1n[nH]c(-c2ccc(OCCC)cc2)n1 | / | 73.7* | / | / | 21.4 | /
C[C@H](CO)N1C[C@H](C)[C@@H](CN(C)S(=O)(=O)c2ccccc2)OCCCC[C@H](C)Oc2ccc(NS(=O)(=O)c3ccc(Cl)cc3)cc2C1=O | / | 5.4 | / | / | / | /
CCOc1cccc(C(=O)NC2CCCCC2)c1 | -0.3 | 52.6* | 2.2 | 5.4 | -0.6 | 1.1
CNc1cnn(-c2ccc(C)cc2)c(=O)c1Sc1ccc(C)cc1 | -1.0 | / | -0.1 | -1.4 | -1.6 | 0.5
CN(C)c1ccc(C(=O)OCC(=O)N2CCCCCC2)cc1 | -0.7 | 46.6* | 1.9 | 7.3 | -1.6 | 1.2
O=C(COc1ccc2c(c1)CCC2)N1CCc2ccccc21 | 0.3 | 78.2* | 2.1 | 4.1 | 60.2* | 0.6
C[C@@H]1CN([C@H](C)CO)C(=O)c2cc(NC(=O)Cc3ccccc3)ccc2O[C@@H]1CN(C)C(=O)Nc1ccccc1 | / | 6.6 | / | / | / | /
O=C(NCc1cccs1)c1cccc2c(-c3ccc(F)c(F)c3)coc12 | 3.5* | 6.2 | -0.4 | -2.9 | -0.2 | 0.9
O=C(CSc1nnc2ccccn12)N1CCc2ccccc2C1 | -0.2 | 52.1* | 1.2 | 3.5 | / | 0.8
Cc1ccc(CNC(=O)CSc2ncc(C(=O)Nc3ccccc3)c(=O)n2C)cc1 | 1.6* | / | 1.1 | 0.0 | -3.4 | 2.2
CCC(=O)Nc1c(C(=O)Nc2ccc3c(c2)OCCO3)oc2ccccc12 | -0.3 | / | 3.3 | 9.2 | 36.4* | 3.5
Cc1csc(Nc2cccc3ccccc23)n1 | -1.4 | / | -0.2 | 2.2 | -1.9 | 0.8
CCCCOc1ccc(-c2nnn(CCC(=O)N3CCOCC3)n2)cc1 | -1.1 | 62.7* | -0.6 | 4.4 | 11.4 | 0.0
CO[C@H]1CN(C)C(=O)c2ccc(NC(=O)C3CC3)cc2OC[C@@H](C)N(Cc2ccc(F)cc2)C[C@H]1C | / | -10.8 | / | / | / | /
OCC1OC(n2ccc3c(SCc4ccccc4)ncnc32)C(O)C1O (stereo not given) | -0.8 | 87.7* | 3.3 | 13.0* | 32.4* | 2.1
c1ccc2sc(NC3=NCN(C4CCCCCC4)CN3)nc2c1 | 1.5* | 4.4 | -0.2 | 0.7 | -2.7 | 2.7
